Assay results reported in PubChem BioAssay (NCI).
Several values for one entry are separate records, joined by “and”; a condition that tells them apart may be missing. Equal entries are not always repeated. Compounds without any hit were thinned out: in the full panel of roughly 79,000, 15% have a hit. A number with no mark means an inactive call. Activity calls are given as the source filed them. No stated cut-off is given here; in the data, active means growth inhibition above about 70%; inactive means the rest.

Experiment: NCI Yeast Anticancer Drug Screen. Data for the sgs1 mgt1 strain (AID 161);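 further: 0% = growth of cultures given vehicle only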
Details: S. cerevisiae sgs1 mgt1 strain, active compounds read high
Method: Growth inhibition of yeast strains with defined genetic alterations is measured as a screen for potential anti-cancer activity. Selected strains with alterations in DNA damage repair or cell cycle control were exposed to compounds and growth inhibition was measured relative to vehicle treated controls. The strain used in this assay is sgs1 mgt1

[1] = at 5.0 µM (retest, dose inferred, filed as 0.5)
[2] = at 50.0 µM (retest, dose inferred, filed as 5.0)

Compound | growth inhibition [1] | growth inhibition [2] | growth inhibition (at 50.0 µM)
Clc1ccc(CCN2CCOCC2)c(Cl)c1 | 0% | 42% | 54.4%
O=[N+]([O-])c1cc([As](Br)c2ccc(O)c([N+](=O)[O-])c2)ccc1O | 99% (active) | 99% (active) | 99.5% (active)
[Ni+2].[O-][Cl+3]([O-])([O-])O.c1ccc([PH+](CC[PH+](c2ccccc2)c2ccccc2)c2ccccc2)cc1.c1ccc([PH+](CC[PH+](c2ccccc2)c2ccccc2)c2ccccc2)cc1 | 1% | 32% | 59.2%
COc1ccc2c(c1O)-c1cccc3c1[C@@H](C2)N(CCCl)CC3 | 28% | 95% (active) | 57.6%
C=CCN(CC=C)CC(C(C)=O)C(c1ccccc1)c1c(O)c2ccccc2oc1=O (configuration not stated) | 23% | 23% | 84.2% (active)
Cc1ccc([PH+](c2ccc(C)cc2)c2ccc(C)cc2)cc1.Cc1ccc([PH+](c2ccc(C)cc2)c2ccc(C)cc2)cc1.[Cl][Hg][Cl] | 99% (active) | 95% (active) | 99.5% (active)
O=C1c2ccccc2[Se](=O)N1c1ccccc1 (configuration not stated) | 23% | 96% (active) | 93% (active)
CC1=C2C(=O)[C@H]3[C@@H](CC=C4C[C@@H](O)CC[C@@]43C)[C@@H]2CC[C@]12O[C@@H]1C[C@H](C)CN[C@H]1[C@H]2C | 11% and 5% | 84% (active) and 91% (active) | 97% (active) and 87% (active)
CC[n+]1c(/C=C/c2ccc(N(CCCl)CCCl)cc2)ccc2cc(I)ccc21 | 99% (active) | 99% (active) | 89.5% (active)
CCCCCCCC1(c2ccc(N)cc2)CCC(=O)NC1=O (configuration not stated) | 8% | 96% (active) | 54.2%
O=[N+]([O-])c1c(Cl)sc(Cl)c1[N+](=O)[O-] | 99% (active) | 99% (active) | 99.5% (active)
COc1cccc2c1C(=O)c1c(O)c3c(c(O)c1C2=O)C[C@@](O)(C(C)=O)C[C@@H]3OC1CC(N)C(OC2CC(O)C(O)C(C)O2)C(C)O1 (some centres not stated) | 14% | 44% | 39.8%
OC1CCCC[CH]1[Hg][Cl] (configuration not stated) | 100% (active) | 100% (active) | 49.2%
O=C(/C=C(\c1ccccc1)N1CC1)c1ccccc1 | -58% | 47% | 17.2%
